Assay outcomes deposited in PubChem by National Center for Advancing Translational Sciences (NCATS).
An excerpt weighted towards active compounds, which were near 7.2% of everything screened.
NIH3T3 tox: Cytotoxic Profiling in NIH 3T3 Cell Line of Diverse Libraries Using Quantitative High-Throughput Screening | Potency, µM (highest dose often 96.7 µM), for inactives: at the top dose activity change, negative = cytotoxicity, usual class: inhibitors | AID 1345082, 2018 | 4.3% of 94,000 active | NIH 3T3 viability, CellTiter-Glo ATP luminescence, 48-72 h; further: nearly all actives have a fitted effect of over 55% in size
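Cytotoxicity was measured by CellTiter-Glo ATP luminescence after 48 or 72 h compound exposure at 37 °C. Mouse NIH 3T3 fibroblasts were seeded at 400 cells/well and dosed by 23 nL pin transfer.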
HEK293 tox: Cytotoxic Profiling in HEK 293 Cell Line of Diverse Libraries Using Quantitative High-Throughput Screening. Potency, µM (highest dose often 115 µM), without a hit: at the top dose activity change, negative = cytotoxicity, hits mostly inhibitors. HEK 293 viability, ATP luminescence (CellTiter-Glo), 48-72 h. 6.6% of 94,000 active; further: nearly all actives have a fitted effect of over 60% in size
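Cytotoxicity was scored by loss of ATP-coupled luminescence (CellTiter-Glo) in HEK 293 cells. Compound treatment ran 48 or 72 hr at 37 degree Celsius, 5% CO2, 95% humidity.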
FLuc inh: Firefly luciferase inhibition profiling of diverse chemical library using quantitative high-throughput screening; Luciferin 4-monooxygenase (Photinus pyralis), P08659; purified P. pyralis luciferase, luminescence, biochemical; Potency, µM (top dose mostly 115 µM), usual class: inhibitors; 2.5% of 76,000 active; further: nearly all actives have a fitted effect of over 65% in size
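Purified 10nM P. pyralis luciferase with 10uM D-luciferin and 10uM ATP in 50mM Tris acetate pH 7.5, 10mM Mg acetate, 0.01% Tween-20, 0.05% BSA. qHTS titration; luminescence read by CCD imager.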
HEK293 viab: GF-AFC viability counterscreen for inhibitors of alpha-synuclein gene (SNCA) expression; HEK-293-SNCA-luc viability, GF-AFC fluorescence, 24 h; Potency, µM (titrated, usually from 57.1 µM), without a hit: top-dose activity change, negative = cytotoxicity, hits mostly cytotoxic; 0.12% of 150,000 active; AID 1671193, 2021;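 further: 0% = DMSO-treated cells and -100% = medium-only wells without cells; nearly all actives have a fitted effect of over 30% in size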
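Cytotoxicity counterscreen: after 24 h compound treatment of genome-edited SNCA-luciferase HEK-293 cells, live-cell protease substrate GF-AFC read by fluorescence after 30 min; activity scaled between DMSO (0%) and medium-only (-100%), curves Hill-fitted.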
hNpr1 antagonist: Natriuretic polypeptide receptor (hNpr1) antagonism - Primary qHTS | Potency, µM (titrated, usually from 46.3 µM), inactives show top-dose activity change, negative = inhibition, most hits filed as inhibitors | Atrial natriuretic peptide receptor 1 (Homo sapiens), P16066 | AID 1347048, 2019 | 1.6% of 76,000 active | HEK293 hNpr1 GloSensor cGMP, ANP-stimulated luminescence; calls by dose curve; further: nearly all actives have a fitted effect of over 60% in size
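Compound pre-incubated 30 min at room temperature on GloSensor-loaded HEK293 cells stably carrying hNpr1 and the pGS-40F cGMP biosensor. Stimulation uses hNppA at 0.1 nM final; luminescence is taken at baseline and 20 min post-agonist.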
SNCA expr inh: Primary qHTS assay for inhibitors of alpha-synuclein gene (SNCA) expression. HEK-293 SNCA-luciferase knock-in, luminescence, 24 h. 0.17% of 140,000 active. Potency, µM (highest dose often 57.2 µM), without a hit: at the top dose activity change, negative = inhibition, actives largely listed as inhibitors;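 further: plate controls were DMSO cells for no effect and cell-free wells for full effect; nearly all actives have a fitted effect of over 45% in size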
* = called active by the depositor; i = inactive; ? = inconclusive; . = no result given; ! = repeats disagree; [ ] = dose if it differs, or a comment. Unless noted, the call rests on the fitted dose curve; in most records, active means well fitted curve in the direction sought with a large enough effect; inconclusive means small, poorly fitted or top-dose-only effect, or another doubt; inactive means no such curve, though single readings can be large; an effect the other way counts as inactive or inconclusive. Unless noted, on the % scale 0 is the no-effect control and ±100 the full control effect; potency means the concentration at half of the fitted maximal effect.

SMILES	NIH3T3 tox	HEK293 tox	FLuc inh	HEK293 viab	hNpr1 antagonist	SNCA expr inh
CC(C)[C@@H]1C[C@@H]2C[C@@H](N(C)Cc3ccccc3)C[C@]2(c2ccccc2)CO1	-28%	?	.	.	.	.
Cc1ccc(-c2ccccc2CN2CCN(C(=O)N(C)C)CC2)cc1Cl	?	32µM*	.	6%[12.5 µM]	.	-7%
CS(=O)(=O)N1CCc2ccc(C(=O)Nc3ccc(Cl)c(C(F)(F)F)c3)cc21	-36%	20µM*	18µM*	-18%	?	97%
COc1ccc(-c2nnc3ccc(NC(C)C)nn23)nc1	50µM*	-10%[230 µM]	i	1%[87.6 µM]	-3%[70.6 µM]	14%[87.6 µM]
C[S+](=O)([O-])N1CCC(Cn2ccc3c(N4CCOCC4)nc(-c4cccc5[nH]ncc45)cc32)CC1	10µM*	?	i	-8%	-17%	-1%
O=C(NC1CCCC1)c1cccc2c1CCN2S(=O)(=O)c1ccccc1F	35µM*	?	i	-21%	?	-23%
COc1ccc(CNC(=O)C[C@@H]2C[C@@H](C(C)C)[C@H](CNC(C)=O)C=C2C)cc1	100µM*	?	i	-28%[87.6 µM]	-4%[70.6 µM]	-23%[87.6 µM]
CC(C)CN1C(=O)CO[C@H](c2ccc(NC(=O)c3cccc(C#N)c3)cc2)[C@H]1CO	-28%[174 µM]	?	i	1%[87.6 µM]	0%[70.6 µM]	-18%[87.6 µM]
COc1ccc(-c2ccc(C(=O)NCc3cccnc3)cc2)nn1	8.9µM*	-18%[172 µM]	.	.	.	.
COc1ccc(OCC(O)CN2CCC(=O)N(Cc3ccccc3)Cc3cc4c(cc32)OCO4)cc1 (configuration not stated)	?	45µM*	.	.	.	.
Cc1noc(C)c1-c1cc2cc(CO)oc2c(NCC2CCOCC2)n1	22µM*	?	i	10%[87.6 µM]	-12%[70.6 µM]	41%[87.6 µM]
O=C(NCCN1CCOCC1)c1cn2cc(-c3cccnc3)sc2n1	-18%	-3%	.	7%	.	24%
Cc1nc2n(c1C(=O)Nc1cccc(Cl)c1C)CCC(Nc1ccc(F)cc1)C2 (configuration not stated)	?	89µM*	i	-23%[87.6 µM]	-1%[70.6 µM]	-20%[87.6 µM]
O=C(NC1CCCCCC1)c1nc2sccn2c1-c1cccc(C(F)(F)F)c1	?	-15%	.	-2%	.	6%
CC(C)CN(CC(C)C)C(=O)CC1C(=O)NCCN1Cc1cccs1 (configuration not stated)	-2%	?	i	-2%	-2%	-11%
Cc1cc(=O)n(CC(=O)Nc2ccc(F)cc2)c(N2CCc3ccccc3C2)n1	40µM*	40µM*	i	-22%	-23%	-10%
O=C(NCc1ccncc1)c1nc2c(o1)CCN(Cc1nccs1)CC2	-22%[138 µM]	?	i	-7%[87.6 µM]	-16%[70.6 µM]	-25%[87.6 µM]
COc1cccc(-c2ccc(CN3CCCC(NC(=O)c4ccc(C)cc4)C3)cc2)c1 (configuration not stated)	?	22µM*	.	?	.	73%
Cc1ccc(C2Cn3nnc(C(=O)N4CCC(C(=O)NC(C)C)CC4)c3CO2)cc1 (configuration not stated)	i	-2%	20µM*	-4%	-10%	57%
O=C(NCC1CCCCC1)C1CN(c2ccnc3ccnn23)C1	-27%	25µM*	.	4%	.	8%
CNC(=O)[C@H]1C[C@H](Oc2ccccc2)CN1C(=O)c1cccc(C)c1	i	i	i	-6%	0%	-5%
CC(C)N1C[C@H](O)C[C@H]1c1nnc2n1CCN(C(=O)c1cccs1)C2	1%	i	i	1%[12.5 µM]	8%	?
CN1c2cc(C(=O)Nc3cc(F)cc(F)c3)ccc2C(=O)N2CCCCCC21 (configuration not stated)	?	?	?	-1%[12.5 µM]	?	113%
CN1CCC(Nc2ncc(C(C)(C)C(=O)O)c(N3CCOCC3)n2)CC1	-9%	-7%	i	5%	4%	-28%
C=CCNC(=O)[C@@H]1Cc2cn(CC=C)c3cccc(c23)[C@H](CC(C)C)N1	?	?	i	0%[87.6 µM]	-2%[70.6 µM]	-5%[87.6 µM]
SMILES	NIH3T3 tox	HEK293 tox	FLuc inh	HEK293 viab	hNpr1 antagonist	SNCA expr inh
Fc1ccc2nc(CO[C@H]3CN(CC4CC4)C[C@H]3F)[nH]c2c1	-5%[138 µM]	-2%[172 µM]	i	4%[87.6 µM]	-1%[70.6 µM]	3%[87.6 µM]
CN(C)c1cccc(C(=O)N2CCC3(CC2)N=C(c2ccccc2)NO3)c1	-11%	-30%	?	4%	-2%	-7%
CNC(C)c1ccccc1OC (configuration not stated)	5%[174 µM]	i	.	4%[87.6 µM]	.	-12%[87.6 µM]
Cc1noc(C2CC3(CCN(C(=O)CC4CCCC4)CC3)CN2C)n1 (configuration not stated)	-16%	-22%	i	-10%	-3%	-8%
CCCN1CCC2(CCN(C(=O)c3ccccc3C)CC2)Oc2ccccc21	?	?	i	-5%	26%	35%
CCN1c2cc(C(=O)NCc3ccc(SC)cc3)ccc2C(=O)N2CCCCCC21 (configuration not stated)	?	?	i	?	-8%	16%
CCCNC(=O)c1ccc2c(c1)N=C(C)c1c(C)ccc(C)c1S2	.	.	.	-13%	.	-5%
COc1ccc([C@H]2C[C@@H](O)[C@@H](O)[C@@H]2NCc2cccc(C(F)(F)F)c2)cc1	?	?	i	-25%[87.6 µM]	-5%[70.6 µM]	1%[87.6 µM]
CN(C)CCN(C)C(=O)c1ccc(-c2ncc3cnc(-c4cccc(F)c4)cn23)cc1	45µM*	50µM*	i	-2%[87.6 µM]	-6%[70.6 µM]	14%[87.6 µM]
CC1(c2cccnc2)N(Cc2ccccc2)C(=O)OC12CCN(C(=O)c1cnccn1)CC2 (configuration not stated)	28µM*	-15%	i	1%	-9%	3%
O=C(COc1ccc(Cl)cc1)N1CCN(c2cc(-c3cccs3)[nH]n2)CC1	22µM*	?	i	4%	-17%	-17%
COc1cccc2c1OCC(CNC(=O)CCN1Cc3ccccc3C1=O)C2 (configuration not stated)	-8%	-7%	i	-3%	-1%	-10%
Cc1noc2c(N3CCOCC3)cc(-c3cccc(C(F)(F)F)c3)nc12	?	?	i	-16%[87.6 µM]	5%[70.6 µM]	4%[87.6 µM]
COc1ccc(-c2cc(-c3ccccc3O)cn3cncc23)cc1	?	100µM*	i	-18%[87.6 µM]	-23%[70.6 µM]	1%[87.6 µM]
COc1ccc(Nc2ccnc(N3CCC(NC(=O)c4ccccc4F)CC3)n2)cc1	?	50µM*	.	-17%	.	19%
